Reference: PubChem BioAssay (EPA / NIEHS)
Values joined by “and” are separate entries in the source; they are usually repeats but may differ in a detail not shown here. Equal entries are not always repeated. A structure can be active in one record and inactive in another. Active and inactive are the calls of the source. The calls were made as follows: active = hit-call score of the fitted dose curve at least 0.9, where 1 is the maximum; inactive = score below 0.9.

Read-out: Interleukin-8 (IL8), CXCL8 (gene 3576)
Test: BSK_SAg_IL8: BioMAP Diversity Plus: SAg Assay for Interleukin-8 (IL8) Biomarker Activity (AID 2283094)
Conditions: primary human HUVEC with PBMC; actives raise or lower the signal
How it was run: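 ELISA readout of IL-8 from a superantigen-activated endothelial/PBMC primary human co-culture, taken 24 h post-dosing and fitted in both directions against DMSO; parallel SRB total-protein staining flags overt cytotoxicity.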

Question: Which outcome does the source give for `CC1(C)[C@H](C=C(Cl)Cl)[C@H]1C(=O)OCc1cccc(Oc2ccccc2)c1` here?
Answer: The outcome was “inactive”.

Question: With `O=C(O)C(F)(F)C(F)(F)C(F)(F)C(F)(F)C(F)(F)C(F)(F)C(F)(F)C(F)F` as the molecule, how does the outcome read?
Answer: Its outcome is “inactive”.

Question: For `OCCN1CCOCC1`, which outcome is on record?
Answer: Its outcome is “inactive”.

Question: For `COC(=O)c1ccc(C(=O)OC)cc1`, which outcome is on record?
Answer: Its outcome is “inactive”.

Read-out: not listed separately
Test: BSK_SAg_Proliferation: Cell Proliferation Assessment in the BioMAP Diversity Plus: SAg Assay (AID 2283095);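 also: relative cell number as total protein by SRB absorbance in sub-confluent culture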
Conditions: primary human HUVEC with PBMC
How it was run: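 Relative cell number in the endothelial cell/PBMC co-culture was quantified at 96 h by SRB staining (0.1% SRB, 10% TCA fixation, read at 560 nm). Curves were fitted in both directions relative to DMSO baseline.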

Question: For `CC/C(=C(\c1ccccc1)c1ccc(OCCN(C)C)cc1)c1ccccc1`, which AC50 is on record?
Answer: Its AC50 is 4.55 µM (active) and 5.13 µM (active).

Question: For `CC(=O)CCC=C(C)CCC=C(C)C`, which AC50 is on record?
Answer: The AC50 was 20 µM (active).

Question: With `CC(C)Cc1ccc(C(C)C(=O)O)cc1` (stereo not drawn) as the molecule, how does the outcome read?
Answer: The outcome was “inactive”.

Question: For `CC(C)(CO)CO`, which outcome is on record?
Answer: The outcome was “inactive”.

Question: Which AC50 does the source give for `OCC(F)(OC(F)(F)C(F)(OC(F)(F)C(F)(F)C(F)(F)F)C(F)(F)F)C(F)(F)F` (stereo not drawn) here?
Answer: The AC50 was 2.09 µM (active) and 2.02 µM (active).

Question: With `C=C(C)C(=O)OCCC(F)(F)C(F)(F)C(F)(F)C(F)(F)C(F)(F)C(F)(F)C(F)(F)C(F)(F)F` as the molecule, how does the outcome read?
Answer: The outcome was “inactive”.

Question: Which outcome does the source give for `CC(C)CCCC(C)(C)O` here?
Answer: The outcome was “inactive”.

Question: With `C#C[C@]1(O)CC[C@H]2[C@@H]3CCc4cc(O)ccc4[C@H]3CC[C@@]21C` as the molecule, how does the AC50 read?
Answer: The AC50 was 5.51 µM (active).

Question: Which outcome does the source give for `c1ccc(OCCOc2ccccc2)cc1` here?
Answer: The outcome was “inactive”.

Question: For `CCCO[Si](OCCC)(OCCC)OCCC`, which outcome is on record?
Answer: The outcome was “inactive”.

Question: With `CCCCCCCC1CCCC1=O` (stereo not drawn) as the molecule, how does the outcome read?
Answer: Its outcome is “inactive”.

Question: With `c1ccc2c(c1)-c1ccc3ccc4cccc5cc-2c1c3c45` as the molecule, how does the outcome read?
Answer: Its outcome is “inactive”.

Question: Which outcome does the source give for `NC(=O)c1c(Cl)cccc1Cl` here?
Answer: The outcome was “inactive”.

Question: With `CC1=CC(C)C(C=O)C(C)C1` (stereo not drawn) (tested in a mixture with another compound) as the molecule, how does the outcome read?
Answer: The outcome was “inactive”.

Question: With `CC=CC(=O)C1=C(C)C=CCC1(C)C` as the molecule, how does the outcome read?
Answer: The outcome was “inactive”.

Question: Which outcome does the source give for `O=C(O)C(F)(F)OC(F)(F)C(F)(F)OC(F)(F)C(F)(F)C(F)(F)C(F)(F)F` here?
Answer: The outcome was “inactive”.

Question: With `C=CC(=O)OCC(CO)(COC(=O)C=C)COC(=O)C=C` as the molecule, how does the AC50 read?
Answer: Its AC50 is 0.0305 µM (active).

Question: Which AC50 does the source give for `c1ccc(Sc2ccccc2)cc1` here?
Answer: Its AC50 is 34 µM (active).

Question: With `CC(=O)c1ccc(C)cc1` as the molecule, how does the outcome read?
Answer: Its outcome is “inactive”.

Question: Which AC50 does the source give for `CCCCCCCCCC(=O)OCC` here?
Answer: The AC50 was 33.5 µM (active).

Question: For `CC1(C)[C@H](C=C(Cl)Cl)[C@H]1C(=O)OCc1cccc(Oc2ccccc2)c1`, which outcome is on record?
Answer: Its outcome is “inactive”.

Question: Which outcome does the source give for `O=C(O)C(F)(F)C(F)(F)C(F)(F)C(F)(F)C(F)(F)C(F)(F)C(F)(F)C(F)F` here?
Answer: Its outcome is “inactive”.

Question: Which outcome does the source give for `OCCN1CCOCC1` here?
Answer: Its outcome is “inactive”.

Question: With `COC(=O)c1ccc(C(=O)OC)cc1` as the molecule, how does the outcome read?
Answer: Its outcome is “inactive”.

Read-out: not listed separately
Test: BSK_SAg_SRB: Viability Assessment in the BioMAP Diversity Plus: SAg Assay (AID 2283096);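 also: cells read one day after compound addition; hits may be either gain or loss of signal compared with DMSO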
Conditions: primary human HUVEC with PBMC
How it was run: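 SRB absorbance at 560 nm served as the viability read-out. Cells (HUVEC plus peripheral blood mononuclear cells) were TCA-fixed and stained 24 h post-dosing; activity fitted in both directions against DMSO controls.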

Question: For `CC/C(=C(\c1ccccc1)c1ccc(OCCN(C)C)cc1)c1ccccc1`, which AC50 is on record?
Answer: The AC50 was 10.3 µM (active) and 9.96 µM (active).

Question: For `CC(=O)CCC=C(C)CCC=C(C)C`, which outcome is on record?
Answer: Its outcome is “inactive”.

Question: Which outcome does the source give for `CC(C)Cc1ccc(C(C)C(=O)O)cc1` (stereo not drawn) here?
Answer: Its outcome is “inactive”.

Question: With `CC(C)(CO)CO` as the molecule, how does the outcome read?
Answer: Its outcome is “inactive”.

Question: For `OCC(F)(OC(F)(F)C(F)(OC(F)(F)C(F)(F)C(F)(F)F)C(F)(F)F)C(F)(F)F` (stereo not drawn), which AC50 is on record?
Answer: The AC50 was 5.05 µM (active) and 3.37 µM (active).

Question: Which outcome does the source give for `C=C(C)C(=O)OCCC(F)(F)C(F)(F)C(F)(F)C(F)(F)C(F)(F)C(F)(F)C(F)(F)C(F)(F)F` here?
Answer: The outcome was “inactive”.

Question: For `CC(C)CCCC(C)(C)O`, which outcome is on record?
Answer: The outcome was “inactive”.

Question: Which AC50 does the source give for `C#C[C@]1(O)CC[C@H]2[C@@H]3CCc4cc(O)ccc4[C@H]3CC[C@@]21C` here?
Answer: Its AC50 is 5.5 µM (active).

Question: With `c1ccc(OCCOc2ccccc2)cc1` as the molecule, how does the outcome read?
Answer: Its outcome is “inactive”.

Question: Which outcome does the source give for `CCCO[Si](OCCC)(OCCC)OCCC` here?
Answer: The outcome was “inactive”.

Question: Which outcome does the source give for `CCCCCCCC1CCCC1=O` (stereo not drawn) here?
Answer: Its outcome is “inactive”.

Question: With `c1ccc2c(c1)-c1ccc3ccc4cccc5cc-2c1c3c45` as the molecule, how does the outcome read?
Answer: Its outcome is “inactive”.

Question: With `NC(=O)c1c(Cl)cccc1Cl` as the molecule, how does the outcome read?
Answer: Its outcome is “inactive”.

Question: With `CC1=CC(C)C(C=O)C(C)C1` (stereo not drawn) (tested in a mixture with another compound) as the molecule, how does the outcome read?
Answer: Its outcome is “inactive”.

Question: For `CC=CC(=O)C1=C(C)C=CCC1(C)C`, which outcome is on record?
Answer: Its outcome is “inactive”.

Question: Which AC50 does the source give for `O=C(O)C(F)(F)OC(F)(F)C(F)(F)OC(F)(F)C(F)(F)C(F)(F)C(F)(F)F` here?
Answer: Its AC50 is 30 µM (active).

Question: What about the outcome of the same molecule?
Answer: The outcome was “inactive”.

Question: Which AC50 does the source give for `C=CC(=O)OCC(CO)(COC(=O)C=C)COC(=O)C=C` here?
Answer: The AC50 was 2.13 µM (active).

Question: Which AC50 does the source give for `c1ccc(Sc2ccccc2)cc1` here?
Answer: The AC50 was 31.7 µM (active).

Question: Which outcome does the source give for `CC(=O)c1ccc(C)cc1` here?
Answer: Its outcome is “inactive”.

Question: Which outcome does the source give for `CCCCCCCCCC(=O)OCC` here?
Answer: Its outcome is “inactive”.

Question: For `CC1(C)[C@H](C=C(Cl)Cl)[C@H]1C(=O)OCc1cccc(Oc2ccccc2)c1`, which outcome is on record?
Answer: The outcome was “inactive”.

Question: Which outcome does the source give for `O=C(O)C(F)(F)C(F)(F)C(F)(F)C(F)(F)C(F)(F)C(F)(F)C(F)(F)C(F)F` here?
Answer: Its outcome is “inactive”.

Question: For `OCCN1CCOCC1`, which outcome is on record?
Answer: The outcome was “inactive”.

Question: Which outcome does the source give for `COC(=O)c1ccc(C(=O)OC)cc1` here?
Answer: The outcome was “inactive”.
